# Laboratory results: PubChem BioAssay AID485317 (Broad Institute, 2010)
# Hit rate of the full screen: of about 290,000 compounds, about 11,000 (3.8%) were called active. This excerpt belongs to a sample that is enriched for actives. Unmarked numbers belong to inactive results.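 How the source made its calls: active means mean replicate inhibition above about 79%, with every replicate also reaching it (limit read from the data); inconclusive means only one of the two criteria met; inactive means mean below limit and not every replicate reaching it.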
# Target: FAD-linked sulfhydryl oxidase ALR (Homo sapiens) (UniProt P55789)
# Experiment: inhibitors of human ALR sulfhydryl oxidase, primary screen, biochemical, H2O2 detection, HRP-luminol luminescence, single point (AID 485317)
# Conditions: purified ALR, DTT oxidation, stronger effect = higher value, concentration not given here
# Sequence of FAD-linked sulfhydryl oxidase ALR (Homo sapiens) (P55789 whole entry, looked up): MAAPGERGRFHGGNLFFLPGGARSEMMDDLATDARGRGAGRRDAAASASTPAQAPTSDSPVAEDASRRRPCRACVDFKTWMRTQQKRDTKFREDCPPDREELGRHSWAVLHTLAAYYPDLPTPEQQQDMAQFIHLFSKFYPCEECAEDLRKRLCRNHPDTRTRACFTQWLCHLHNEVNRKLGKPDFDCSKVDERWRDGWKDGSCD
row,Structure (SMILES),inhibition
1,Cc1nc(-c2ccc([N+](=O)[O-])cc2)c(-c2ccccc2)o1,97.6% (active)
2,CCOc1ccccc1N=C1NC(=O)CS1,-4.82%
3,CCC(CO)Oc1cc(NC(=O)c2cccc(F)c2)c2ncn(C(C)C)c2c1 (centres undefined),-32.8%
4,Cc1cc(C)c(S(=O)(=O)N2CCC(C(=O)OCc3c(C)noc3C)CC2)c(C)c1,-4.27%
5,COc1ccc(S(=O)(=O)/N=C2\C=C(NS(=O)(=O)c3ccccc3)C(=O)c3ccccc32)cc1,87.5% (active)
6,Cc1cc(N=Nc2ccc3ccccc3c2)ccc1O,86% (active)
7,O=C(c1ccc(N2CCOCC2)c([N+](=O)[O-])c1)N1CCN(c2ccccc2F)CC1,0.595%
8,Cn1cc(Cl)c(C(=O)NNC(=S)Nc2cccc(Cl)c2)n1,89.2% (active)
9,Cn1c(N)c(C(=O)COC(=O)/C=C/c2cccc(C(F)(F)F)c2)c(=O)n(C)c1=O,-1.31%
10,COc1ccc(-c2csc(Cc3nc(O)cs3)n2)cc1,86.8% (active)
11,CCOC(=O)[C@@H]1[C@H]2COc3ccc(Br)cc3[C@H]2N2C(=O)N(c3ccc(C)cc3)C(=O)[C@@]12C,-4.73%
12,COc1ccc(-c2cc3ncccc3cn2)cc1,23.1%
13,OC(COCC1COc2ccccc2O1)CN1CCN(c2ccc(F)cc2)CC1 (centres undefined),81.2% (active)
14,C=CCn1c(CSc2nc3ccccc3s2)nnc1SCC(=O)NCc1ccco1,60.8%
15,NS(=O)(=O)c1ccc(NC(=O)COC(=O)c2c3c(nc4ccccc24)/C(=C\c2ccc4c(c2)OCO4)CCC3)cc1,-36%
16,C=CCn1c(SCC(=O)NC(=O)Cc2ccccc2)nc2ccccc2c1=O,-2.51%
17,CC1(C)C/C(=N/Nc2ccc([N+](=O)[O-])cc2[N+](=O)[O-])C(C)(C)O1,-14.3%
18,CCCn1c(CCNc2nc(-c3ccc(OC)cc3)cs2)nc2ccccc21,12.7%
19,O=C(Nc1ccccc1Cl)Nn1cnnc1,-11.5%
20,CCN(C(=O)COC(=O)Cc1c(F)cccc1Cl)c1c(N)n(Cc2ccccc2)c(=O)[nH]c1=O,-2.58%
21,Cc1ccn2c(=O)nc(SCC(=O)NCc3ccc4c(c3)OCO4)nc2c1,-1.9%
22,Cc1ccc(NC(=O)C2CC(=O)N(c3ccc4c(c3)OCCO4)C2)cc1S(=O)(=O)N1CCCCCC1 (centres undefined),-0.304%
23,C[C@H]1CCC(=O)N([C@H](CSc2ccccc2)Cc2ccccc2)CC1,-5.54%
24,CCCc1ccc(C(=O)COC(=O)CN2C(=O)NC3(CCCCC3C)C2=O)cc1 (centres undefined),-2.13%

row,Structure (SMILES),inhibition
1,O=C(CCl)NNc1nc(-c2ccccc2)c2cc(Cl)ccc2n1,58.6%
2,CSc1ncc(Cl)c(C(=O)Nc2cc(C)ccc2C)n1,-2.22%
3,CN(C)CCN(C(=O)CN1C(=O)c2ccccc2C1=O)c1nc2cc3c(cc2s1)OCCO3,-1.15%
4,CC(C)CC1(C)NC(=O)N(CC(=O)Nc2ccc3c(c2)OCCO3)C1=O (centres undefined),4.51%
5,COc1ccc(F)cc1S(=O)(=O)NCC(c1ccc2c(c1)OCO2)N1CCN(C)CC1 (centres undefined),-4.58%
6,COc1ccccc1CCNC(=O)C(=O)NCCC1CCCCN1S(=O)(=O)c1cccs1 (centres undefined),-56.8%
7,O=C(COc1ccc2oc3c(c2c1)CCCC3)Nc1ccccn1,-9.11%
8,Cc1nn(Cc2ccccc2)c(C)c1CNC(=O)c1ccc(F)c(S(=O)(=O)N2CCOCC2)c1,-0.911%
9,COc1ccc([N+](=O)[O-])cc1-c1nc2ccccc2nc1-c1ccccc1,-10.3%
10,Cc1ccc(-c2nc(CS(=O)CC(=O)NC3CCCC3)c(C)o2)cc1 (centres undefined),99.1% (active)
11,COc1ccc(-c2nn(-c3ccccc3)cc2/C=C\C(=O)Nc2ccc(C(=O)O)cc2)cc1,-2.34%
12,CCCNC(=O)c1ccc(N2CCC3(CC2)CC(c2cccc(Br)c2)=NO3)c(NC(=O)c2ccco2)c1,6.36%
13,O=C(NCc1ccccn1)Nc1ccc(Cl)cc1,-24.3%
14,Oc1c(Br)cc(/C=N/NC(=S)NCC2CCCO2)cc1Br (centres undefined),96.2% (active)
15,Cc1onc(-c2c(F)cccc2Cl)c1C(=O)OCC(=O)N1C(C)CCCC1C (centres undefined),-4.37%
16,Cc1cc(N2CCN(c3ccccc3)CC2)nc(N2CCOCC2)n1,98.9% (active)
17,Cc1csc(=Nc2ccccc2)n1CCO,98.7% (active)
18,[O-][n+]1ccc(OCc2ccccc2)cc1,-3.31%
19,COc1ccc(C(=NN)c2ccc(OC)cc2)cc1,0.931%
20,Cc1ccc(NC(=O)Cc2nc(COC(=O)C(C)NS(=O)(=O)c3ccc(C)cc3)cs2)cc1 (centres undefined),14%
21,O=C(Nc1cccc([N+](=O)[O-])c1)Nn1cnnc1,-12.6%
22,COc1ccc(-c2ccc(CCC(=O)O)n2NC(=O)c2ccc(C(C)(C)C)cc2)cc1,98.4% (active)
23,O=c1c2ccccc2ncn1/N=C/c1ccccc1,-10.9%
24,CCN(CC)CCn1c2c(c(SCC(=O)Nc3ccc(C(C)C)cc3)nc1=O)CCC2,-219%

row,Structure (SMILES),inhibition
1,CC1=NN(C(N)=S)C(=O)C1N=Nc1cc(Cl)ccc1Cl (centres undefined),34.1%
2,COc1ccccc1N=Cc1c(O)c2ccccc2oc1=O,0.366%
3,COc1cccc(OC)c1C(=O)Nc1ccc(N2CCCCC2)cc1,86% (active)
4,COc1ccc(/C=N/NC(=O)c2cc(-c3cccc(C)c3)nc3ccccc23)cc1O,12.4%
5,COc1ccc(C2(O)C(=O)Nc3ccccc32)cc1 (centres undefined),-1.7%
6,CCN(C(=O)CSc1cccc[n+]1[O-])c1ccccc1,-7.12%
7,CC(CC(=O)N1CCN(c2ccccc2)CC1)c1ccccc1 (centres undefined),98.4% (active)
8,Cc1ccc(C(=O)Oc2coc(CSc3nnc(NC(=O)c4cccs4)s3)cc2=O)cc1C,0.72%
9,CN(C(=O)CSc1cccc[n+]1[O-])C1CCCCC1,-8.28%
10,CCOC(=O)COc1cc(O)c2c(=O)cc(-c3ccccc3)oc2c1,-2.55%
11,COc1cc(/C=N/NC(=O)CNC(=O)c2ccncc2)ccc1OC(C)=O,40.7%
12,CN(CC(=O)Nc1ccc(Cl)cc1)C(=O)c1ccc(COc2ccccc2)cc1,-2.8%
13,Cc1cccc(NC(=O)CSc2nc3[nH]ncc3c(=O)[nH]2)c1,1.74%
14,Cn1c(SCC(=O)Nc2ccc(N3CCOCC3)cc2)nnc1C(F)(F)F,93.8% (active)
15,Nc1c(NCCc2ccccc2)c2ccccc2oc1=O,98.8% (active)
16,Cc1ccc(S(=O)(=O)NCC(=O)NNC(=O)c2ccc(Br)cc2)cc1C,-2.29%
17,CCC(C)N(C(=O)CSc1nnnn1-c1ccccc1OC)C1CCS(=O)(=O)C1 (centres undefined),1.16%
18,O=C(C[n+]1ccccc1)N/N=C/c1ccc(O)cc1,98.9% (active)
19,CCOC(=O)Cc1csc(SCc2cc(=O)oc3cc(O)ccc23)n1,97.7% (active)
20,CCOC(=O)c1c(NC(=O)CCC(=O)NCc2ccco2)sc2c1CCCC2,3.61%
21,Cc1cc(NC(=O)C(C)SCC(=O)Nc2ccccc2N2CCCCC2)no1 (centres undefined),2.47%
22,C[C@@H]1CN([C@@H](C)CO)C(=O)c2cccc(NS(=O)(=O)c3ccc(F)cc3)c2O[C@H]1CN(C)C(=O)NC1CCCCC1,-2.04%
23,CC(C)n1c(NCc2c[nH]c3ccccc23)nc2ccccc21,97.9% (active)
24,CCCN(CC1CC1)C(=S)NC(=O)c1ccccc1Br,-2.06%

row,Structure (SMILES),inhibition
1,O=C1OC(/C=C/c2ccccc2)=NC/1=C/c1ccco1,9.93%
2,Cc1cc(C(=O)Nc2nnc(C3CC3)s2)c(C)s1,-0.2%
3,CC(=O)NCCNC(=O)c1cc(-c2cccc3ccccc23)nc2ccccc12,-1.4%
4,COc1ccccc1N(C)S(=O)(=O)c1ccc(Cl)c(C(=O)Nc2ccncc2)c1,-13.7%
5,Cc1[nH]c2ccccc2c1C(=O)CN1CC(C)CC(C)C1 (centres undefined),-7.59%
6,Cc1csc(NC(=O)C2=COCCO2)n1,1.03%
7,O=C(COC(=O)/C=C/c1cccc(Cl)c1)NCc1cccs1,-15.2%
8,N#Cc1cccc(OC(=O)c2ccc3c(=O)n4c(nc3c2)CCC4)c1,43.5%
9,CC(=O)Nc1ccc(S(=O)(=O)NCCC(=O)N2CCN(c3ccccc3Cl)CC2)cc1,0.296%
10,COc1ccccc1CNS(=O)(=O)c1cc2c3c(c1)CCC(=O)N3CCC2,-0.847%
11,COc1ccc(C(=O)N2CCN(c3ncccn3)CC2)cc1S(=O)(=O)N1CCOCC1,-2.44%
12,COc1ccc(C2=NN(C(=O)CSc3nnnn3C)C(c3ccco3)C2)cc1 (centres undefined),3.36%
13,O=C(NCCCO)c1cc2c([nH]c3ccccc32)c(-c2ccc(F)cc2)n1,98% (active)
14,COc1cc2ccccc2cc1C(=O)Nc1nc(C)c(C(C)=O)s1,-3.67%
15,COc1cc(/C=N/NC(=O)c2cc(-c3ccccc3C)nc3ccccc23)cc(OC)c1O,-3.08%
16,Cc1ccc(Cc2cnc(N)s2)o1,99.1% (active)
17,CCOc1ccc(NS(=O)(=O)c2ccc(Cl)c(C(=O)N(C)Cc3cccnc3)c2)cc1,-9.87%
18,CC(Oc1cccc(Cl)c1)C(=O)Nc1ccc(S(=O)(=O)Nc2ncccn2)cc1 (centres undefined),7.5%
19,CCCCn1c(N)c(N(CCOC)C(=O)c2cccc(OCc3ccccc3)c2)c(=O)[nH]c1=O,-0.129%
20,COc1cc(OC)cc(-c2c(-c3cccs3)c3cc(-c4ccc(OC)cc4F)ccc3n2C)c1,-3.91%
21,O=C(CSc1nc2ccccc2c(=O)n1CCCO)NC1CC1,0.869%
22,S=C(NCCc1ccccc1)NCc1ccccc1Cl,5.1%
